Hits are enriched below; roughly 6.9% of the tested compounds scored in any of these assays.
KB-V1 MDR tox – KB-V1 MDR subline cytotoxicity | KB-V1 MDR cells viability, CellTiter-Glo, 72 h | Potency, µM (top dose mostly 46.1 µM), hits mostly cytotoxic | 400,000 tested, 3.4% active; note: potency is the fitted concentration of half-maximal effect; % is set by controls: 0 for no effect and ±100 for the full control effect; nearly all actives have a fitted effect of over 60% in size
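Readout: CellTiter-Glo luminescence, 10 min after addition. Cells: KB-V1 MDR subline, 72 h at 37 degrees C with compound. Analysis: corrected, normalized data fitted to concentration-effect curves.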
S-ASM inh – human S-ASM enzyme inhibition. P17405. placental ASM, HMU-PC fluorogenic substrate, 60 min. Potency, µM (titrated, usually from 57.5 µM), without a hit: at the highest dose activity change, negative = inhibition, actives largely listed as inhibitors. 340,000 tested, 0.006% active. AID 504937; note: potency is the fitted concentration of half-maximal effect
Target sequence (P17405 47-631 limits assumed): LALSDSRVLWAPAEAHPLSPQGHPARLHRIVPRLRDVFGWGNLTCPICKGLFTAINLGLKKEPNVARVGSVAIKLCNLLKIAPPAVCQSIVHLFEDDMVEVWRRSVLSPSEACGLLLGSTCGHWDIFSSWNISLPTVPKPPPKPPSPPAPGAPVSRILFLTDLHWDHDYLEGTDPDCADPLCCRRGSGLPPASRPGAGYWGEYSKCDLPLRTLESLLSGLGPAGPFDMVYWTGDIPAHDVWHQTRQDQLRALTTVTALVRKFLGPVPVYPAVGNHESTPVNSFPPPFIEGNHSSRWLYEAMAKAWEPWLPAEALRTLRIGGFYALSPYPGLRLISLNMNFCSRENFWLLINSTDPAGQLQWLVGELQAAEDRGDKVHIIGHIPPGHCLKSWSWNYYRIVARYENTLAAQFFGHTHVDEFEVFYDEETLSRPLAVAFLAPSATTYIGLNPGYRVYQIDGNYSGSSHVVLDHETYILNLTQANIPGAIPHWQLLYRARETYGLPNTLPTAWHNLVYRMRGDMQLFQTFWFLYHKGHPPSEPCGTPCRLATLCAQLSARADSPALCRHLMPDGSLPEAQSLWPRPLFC
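Human placenta-derived ASM enzyme was preincubated with compound for 10 minutes at room temperature, then given fluorogenic substrate HMU-PC0 (9 uM final) for 60 minutes at 37 °C; a pH 10 stop preceded fluorescence reading at Ex 386/Em 447 nm.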
SW480 rerep – inducers of DNA re-replication in SW480 colon cancer cells. SW480 DNA re-replication, Hoechst DNA content imaging, 48 h. AID 624297. Potency, µM (top dose mostly 46.1 µM), inactives show at the top dose re-replication activation, most hits filed as activators. 340,000 tested, 1.8% active; note: potency is the fitted concentration of half-maximal effect; % of control where 0% means no effect; nearly all actives have a fitted effect of over 55% in size
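Cells (250 per well) received 23 nL compound or DMSO by pin tool and were kept 48 hr at 37 C, 5% CO2. Nuclei were then stained with Hoechst for 40 min and scanned for DNA content.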
KB-3-1 tox – kills parental KB-3-1 adenocarcinoma cells. KB-3-1 viability, CellTiter-Glo ATP luminescence, 72 h. Potency, µM (top dose mostly 46.1 µM), hits mostly cytotoxic. 400,000 tested, 1.4% active; note: potency is the fitted concentration of half-maximal effect; % is set by controls: 0 for no effect and ±100 for the full control effect; nearly all actives have a fitted effect of over 60% in size
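Using CellTiter-Glo luminescence, growth of non-resistant KB-3-1 adenocarcinoma cells is assessed 72 h after pin-tool compound addition at 37 °C. Normalized responses across the concentration series yield fitted curves.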
MCF10A rereplic – induces DNA re-replication in MCF 10a normal breast cells; Potency, µM (top dose mostly 46.1 µM), without a hit: at the top dose activity, positive = re-replication, usual class: activators; MCF 10A DNA re-replication, Hoechst nuclear intensity, 48 h; 350,000 tested, 2.9% active; note: potency is the fitted concentration of half-maximal effect; % of control where 0% means no effect; nearly all actives have a fitted effect of over 50% in size
Giardia killer – Giardia lamblia killing; Giardia lamblia trophozoite viability; activity change, % at 7.66 µM, hits read low; 340,000 tested, 0.15% active; in the data active = activity change below about -80%; inconclusive = between about -30% and that limit;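 note: parasites exposed to compound for two days anaerobically before the ATP read; % is set by controls: 0 for no effect and ±100 for the full control effect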
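Each well holds 100 Giardia trophozoites and compound. After two days (48 hrs) at 37 deg C in anaerobic conditions, ATP is quantified by luminescence.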
Starred values were filed as active, the others as inactive; i = inactive; ? = inconclusive; nt = not tested or not shown. Unless noted, calls come from the whole dose curve; as a rule, active = well fitted curve in the direction sought with a large enough effect; inconclusive = small, poorly fitted or top-dose-only effect, or another doubt; inactive = no such curve, though single readings can be large; an effect the other way counts as inactive or inconclusive.

SMILES	KB-V1 MDR tox	S-ASM inh	SW480 rerep	KB-3-1 tox	MCF10A rereplic	Giardia killer
Cc1cccc2cc3c(NC(=O)c4ccccn4)nn(C)c3nc12	i	411%	?	i	8.2µM*	7
OC[C@@H]1[C@@H](c2ccc(Cl)cc2)C(c2ccc(F)cc2)=NN1c1ccccc1	i	i	4.1µM*	i	1.8µM*	-9
O=C(c1ccc(CS(=O)c2cccc(Cl)c2)o1)N1CCN(c2ccccn2)CC1 (centres undefined)	?	5%	25%	7.3µM*	?	38
Cc1ccc(-n2nc3ccc(NC(=O)C(C)C)cc3n2)cc1	i	6%	9%	?	4%	-18
CC(=O)c1cc(-c2ccccc2)n(CCC(=O)NCCc2ccccc2)c1C	i	nt	nt	i	nt	nt
Cc1ccc(-c2csc(N(CC3CCCO3)C(=O)c3ccco3)n2)cc1 (centres undefined)	?	-14%	?	?	21µM*	-12
O=C(Nc1nnc(CCc2ccccc2)s1)C1CCN(C(=O)c2ccco2)CC1	i	nt	nt	i	nt	-15
Cc1ccc(Sc2ccc(N3CCCC(C(=O)Nc4ccc(F)c(Cl)c4)C3)nn2)cc1 (centres undefined)	i	nt	nt	i	nt	nt
COc1cc(C(=O)NCc2cc(C)nc3ccccc23)cc(OC)c1OC	i	-3%	0%	i	-5%	-1
CNc1nc(C)c(C(=O)OCC(=O)OC)s1	i	4%	-5%	i	0%	5
Cn1c(=O)nc2n(-c3ccc(Cl)c(Cl)c3)c3cc(Cl)ccc3cc-2c1=O	i	nt	nt	i	nt	nt
Clc1ccc(-c2c[n+]3c(n2-c2ccccc2)SCC3)cc1	i	-4%	-1%	15µM*	5%	8
CCc1cccc(NC(=O)c2ccc(CN3C(=O)C(C)=C(c4ccc(OC)cc4)S3(=O)=O)cc2)c1	i	nt	nt	i	nt	nt
O=C(NCc1cnc2ccccn12)C1CCC(=O)N(Cc2cccc(F)c2)C1 (centres undefined)	i	7%	-14%	i	-3%	-4
O=C1C(=O)c2ccccc2C(O)=C1c1cccc([N+](=O)[O-])c1	?	2%	23µM*	?	15%	-10
CN(Cc1ccccc1)C(=O)COc1ccc(Br)cc1Cl	i	-10%	18%	i	-9%	-6
Cc1oc2ncn(CC(C)C)c(=O)c2c1C(=O)NCCc1ccccc1	i	nt	nt	i	nt	nt
COc1ccccc1CNC(=O)Cc1csc2nc(-c3ccc(F)cc3)cn12	i	nt	nt	i	nt	nt
Cc1ccc(S(=O)(=O)N(C)c2ccc(OCC(=O)Nc3nc4ccccc4s3)cc2)cc1	2.9µM*	8%	7%	?	8%	10
Cc1c(NC(=O)Nc2cccc(C(F)(F)F)c2)sc2nc3n(c(=O)c12)CCC(C)CC3 (centres undefined)	i	nt	nt	i	nt	nt
O=C(O)c1ccc2[nH]c3c(c2c1)CCCC3	i	10%	?	i	-15%	0
COc1ccc(NC(=O)CC2C(=O)N(c3ccc(C)cc3)C(=O)N2C2CCCCC2)cc1 (centres undefined)	i	nt	nt	i	nt	nt
CC(/C=N/NC(=O)c1ccccc1C)=C\c1ccccc1	i	-2%	22%	i	-4%	-13
Cn1c(-c2ccc(C#N)cc2)c(C#Cc2ccccc2)c2ccccc21	i	i	1.3µM*	i	?	-5
CCOC(=O)/C=C(C)/C=C/C=C(C)/C=C/c1c(C)cc(OC)c(C)c1C	nt	nt	1%	nt	27µM*	nt
SMILES	KB-V1 MDR tox	S-ASM inh	SW480 rerep	KB-3-1 tox	MCF10A rereplic	Giardia killer
C[N+](C)(C)c1ccc(/C=C2\C=Cc3ccccc32)cc1	i	nt	nt	?	nt	nt
Cn1nnnc1Sc1ncnc2scc(-c3ccc(-c4ccccc4)cc3)c12	?	-4%	?	15µM*	8.2µM*	6
C[C@H](NC(=O)c1nc[nH]c1C(=O)N[C@H](C)c1ccccc1)C(=O)OC(C)(C)C	?	-1%	-6%	i	18%	-6
N#C/C(=C/c1ccc(Sc2nc3ccccc3[nH]2)o1)c1ccccc1F	3.7µM*	-5%	?	i	20%	-18
Cc1ccc(N2CCN(CCc3nc4cc(NC(=O)c5ccco5)ccc4n3C)CC2)cc1	4.1µM*	-1%	-4%	i	12%	-3
CCOc1ccc(OCC)c(NC(=O)c2nnn(CC(=O)Nc3cc(C)cc(C)c3)c2N)c1	i	-1%	?	i	18µM*	0
CCc1c(C(=O)NCCc2cccc(C)c2)[nH]c(C)c1C(C)=O	12µM*	-2%	18%	?	?	-9
O=C(NNc1nc(=O)c2cccnc2s1)c1ccccc1O	i	1%	0.92µM*	?	-8%	12
O=C(Nc1nc(-c2ccccc2)c(-c2ccccc2)s1)c1ccc(S(=O)(=O)N2CCCC2)cc1	4.1µM*	-3%	-3%	?	7%	8
CCc1c(C)sc(NC(=O)c2cc(-c3ccc(O)cc3)on2)c1C#N	i	-1%	15µM*	i	12µM*	42
CCCCCOC(=O)Nc1nnc(CCCCC)s1	i	-1%	-5%	i	9%	3
Cn1c(C(=O)N2CCCC(C(=O)NCCCc3ccccc3)C2)cc2sccc21 (centres undefined)	21µM*	2%	-2%	i	-6%	18
COc1ccc(C(=O)NCCCN=C2NS(=O)(=O)c3ccccc32)cc1	i	6%	-6%	i	-5%	-1
CN(CC(=O)Nc1ccc(Cl)c(C(F)(F)F)c1)C(=O)c1cccc2cccnc12	18µM*	-2%	-5%	i	-7%	7
COc1ccc(CSc2nc3ccncc3n2CC(=O)Nc2cc(C)cc(C)c2)cc1	i	nt	nt	i	nt	nt
CC(=O)N1CCc2cc(S(=O)(=O)NC(CC(C)C)C(=O)Nc3ccc(C(C)C)cc3)ccc21 (centres undefined)	i	nt	nt	i	nt	nt
O=C(Nc1ccccc1)c1ccc(S(=O)(=O)NCc2cccnc2)cc1	21µM*	-2%	-13%	?	3%	-11
CCc1ccc(NC(=O)COc2ccc(/C=C(/C#N)c3nc4ccccc4[nH]3)cc2OC)cc1	?	133%	?	1.5µM*	?	10
O=C(Nc1ccccc1)c1nc(S(=O)(=O)Cc2ccccc2F)ncc1Cl	i	nt	nt	i	nt	nt
COc1ccc(-n2nc(C(=O)N(C)c3cc(C)ccc3C)c3c4ccccc4n(C)c3c2=O)cc1Cl	i	nt	nt	i	nt	nt
Cc1ccc(CNC(=O)CN2C(=O)CSc3c2c(C)nn3-c2ccccc2)cc1	i	nt	nt	i	nt	nt
